In article PMC4336329 (PLoS ONE, 2015):
Out of some 310,000 compounds screened, about 14,000 (4.5%) showed an effect of 50% or more. The effect is printed as a negative number. Shown is part of a subset that was picked to be rich in strong results.

These compounds were tested against human ether-à-go-go-related gene (hERG) potassium channel (human, UniProt Q12809) (assay: primary screen, population patch clamp on CHO cells stably expressing hERG; higher = less effect of the substance).
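Also: peak tail current of the secondary pulse compared with the same well before compound.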

Sequence of human ether-à-go-go-related gene (hERG) potassium channel (Q12809 whole entry, looked up): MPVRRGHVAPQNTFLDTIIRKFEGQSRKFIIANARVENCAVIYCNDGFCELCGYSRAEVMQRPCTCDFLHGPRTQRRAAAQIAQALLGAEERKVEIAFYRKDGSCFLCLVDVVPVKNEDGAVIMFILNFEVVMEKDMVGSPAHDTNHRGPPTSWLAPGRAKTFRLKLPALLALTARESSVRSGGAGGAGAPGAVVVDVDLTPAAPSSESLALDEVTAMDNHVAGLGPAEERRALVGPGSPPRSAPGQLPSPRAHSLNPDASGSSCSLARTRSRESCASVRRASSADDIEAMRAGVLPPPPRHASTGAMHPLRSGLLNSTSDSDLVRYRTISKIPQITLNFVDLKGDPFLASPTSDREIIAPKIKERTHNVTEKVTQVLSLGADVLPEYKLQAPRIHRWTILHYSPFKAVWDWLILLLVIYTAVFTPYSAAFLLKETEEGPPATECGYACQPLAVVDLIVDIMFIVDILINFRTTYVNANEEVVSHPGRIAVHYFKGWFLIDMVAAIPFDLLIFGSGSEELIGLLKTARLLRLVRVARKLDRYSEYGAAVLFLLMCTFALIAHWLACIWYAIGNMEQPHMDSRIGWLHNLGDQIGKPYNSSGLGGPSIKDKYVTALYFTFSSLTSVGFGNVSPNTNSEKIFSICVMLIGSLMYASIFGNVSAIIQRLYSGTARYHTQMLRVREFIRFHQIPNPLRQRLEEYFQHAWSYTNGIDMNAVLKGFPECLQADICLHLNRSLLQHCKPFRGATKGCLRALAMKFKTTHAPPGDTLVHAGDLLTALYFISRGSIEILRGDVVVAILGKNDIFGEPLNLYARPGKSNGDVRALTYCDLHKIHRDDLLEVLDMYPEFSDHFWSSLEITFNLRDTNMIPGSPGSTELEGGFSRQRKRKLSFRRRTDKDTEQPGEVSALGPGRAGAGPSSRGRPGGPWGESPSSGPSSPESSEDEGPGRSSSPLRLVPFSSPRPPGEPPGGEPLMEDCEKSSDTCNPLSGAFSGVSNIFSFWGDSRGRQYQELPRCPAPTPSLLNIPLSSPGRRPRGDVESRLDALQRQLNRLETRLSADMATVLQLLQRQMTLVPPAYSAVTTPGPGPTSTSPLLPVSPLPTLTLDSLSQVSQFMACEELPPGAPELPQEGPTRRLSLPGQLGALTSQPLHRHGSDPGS

SMILES | hERG current change (%, negative = inhibition) at 10uM
COc1ccc(C(=O)N/C(=C\c2cccc([N+](=O)[O-])c2)C(=O)Nc2cccc(C(=O)O)c2)cc1 | 5.3%
Cc1ccccc1CN(C)CCc1ccccn1.O=C(O)C(=O)O | -7.25%
CCCc1cc(=O)oc2cc(C)cc(OC(C)C(=O)NCc3ccncc3)c12 (centres unmarked) | -69.5%
CCOC(=O)C(C(=O)OCC)C(C)(C)/C(C)=N\Nc1ccc([N+](=O)[O-])cc1[N+](=O)[O-] | -40.8%
CCSCCOC(=O)C1=C(C)NC(=O)NC1c1ccc2c(c1)OCO2 (centres unmarked) | -13.4%
Cc1ccc(OCC(=O)N2CCN(C(=O)c3ccc([N+](=O)[O-])cc3)CC2)cc1 | -83.4%
Cc1nc2c(C)cccc2c2c1COC2 | 7.98%
O=C(COC(=O)c1ccc(NS(=O)(=O)c2ccc3c(c2)OCCO3)cc1)NC1CC1 | -1.56%
CCn1c(-c2ccco2)n[nH]c1=S | 12%
Cc1ccc(S(=O)(=O)Nc2ccc3c(c2)nc(CCN2CCCCC2)n3C)cc1 | -63.6%
O=C(CSc1nnc(-c2ccc(OC(F)F)cc2)o1)N1CCOCC1 | -57%
COc1ccc(OC)c(NC(=O)c2cnc(Nc3ccccc3OC)c3ccccc23)c1 | -7.53%
Cc1nnc(NC(=O)CC(CN(C)S(=O)(=O)c2ccccc2)c2ccccc2)s1 (centres unmarked) | -18.7%
O=C(COc1ccc2ccccc2c1)Nc1ccc2c3c(cccc13)CC2 | 3.91%
CC1Sc2ccc(S(=O)(=O)CCC(=O)Nc3ccccc3Cl)cc2NC1=O (centres unmarked) | 4.08%
O=C(O)CCCC(=O)Nc1cccc(-c2nc3ccccc3[nH]2)c1 | 34.1%
CCOC(=O)c1oc2ccccc2c1CN1CCOCC1.Cl | -4.56%
CN1CCN(S(=O)(=O)c2ccc(N(C)CC(=O)Nc3ccc(F)cc3)nc2)CC1 | -4.31%
CCC(=O)N1CCC2(CC1)Oc1ccc(Cl)cc1C(=O)C21CC(c2cccnc2)=NO1 (centres unmarked) | -15.1%

SMILES | hERG current change (%, negative = inhibition) at 10uM
O=C(C1CCCN(Cc2cccnc2)C1)N1CCCCC1.O=C(O)C(=O)O (centres unmarked) | 7.77%
Cc1nc2c(-c3ccccc3)c(C)nn2c(C)c1CCC(=O)NCc1ccco1 | -29.9%
CN(C)CCCN(C(=O)c1ccc(S(=O)(=O)N2CCc3ccccc3C2)cc1)c1nc2ccc(F)cc2s1.Cl | 1.76%
Cn1nc(C(=O)N2CCN(c3ccccc3)CC2)c2c1-c1ccccc1S(=O)(=O)C2 | -40.9%
O=C(Nc1ccccc1)N1CCC(O)(c2cccc(C(F)(F)F)c2)CC1 | -6.72%
COc1ccccc1C(=O)N1CCN(C2CCN(Cc3ccccc3)CC2)CC1 | -23.2%
CCOC(=O)c1nc(C)n(-c2ccc(Cl)cc2Cl)n1 | 8.75%
Cc1noc(C)c1CSCC(=O)OCC(=O)N1CC(=O)Nc2ccccc21 | -72.4%
CCN1CCN(CCCNC(=O)c2ccc3c(Cl)c4c(nc3c2)CCCC4)CC1 | -46.8%
C=C(Cl)COc1ccc2c(CCCC)cc(=O)oc2c1 | -24.9%
Cc1cc(C)nc(SCc2nnc(SCC(=O)NCc3ccco3)n2-c2ccccc2)n1 | -14.5%
C=CCn1c(SCc2ccc(OC)cc2)nnc1-c1cccnc1 | -26.9%
Cc1ccc(S(=O)(=O)N(CC(=O)NCc2cccnc2)c2ccc(F)cc2)cc1 | -61.2%
CCNc1c(NS(=O)(=O)c2ccc(OC)cc2)c(=O)oc2ccccc12 | -24.3%
Cc1onc(-c2c(Cl)cccc2Cl)c1C(=O)NCc1cccs1 | -9.65%
CCCCNC(=O)C1CCN(Cc2ccc(OCc3ccccc3)cc2)CC1.O=C(O)C(=O)O | -71.7%
Cn1ccnc1SCC(=O)c1cccc(C(F)(F)F)c1 | -27.8%
COC(=O)c1nn(-c2ccc(OC)cc2)c(=O)cc1O | 16.9%
CCCOc1ccc(C2/C(=C(/O)c3ccccc3)C(=O)C(=O)N2CCCN(C)C)cc1OC (centres unmarked) | 5.35%

SMILES | hERG current change (%, negative = inhibition) at 10uM
CCOC(=O)C(=O)Nc1nnc(SCc2ccc(F)cc2)s1 | 1.7%
CCCCCCNC(=O)C(C(=O)OCC)C1CCCCC1 (centres unmarked) | -4.59%
Cl.O=C(CNCc1cccs1)Nc1ccc(S(=O)(=O)N2CCCCC2)cc1 | -70.9%
Cc1nc2cc(-c3cccc(F)c3)nn2c(C)c1CCC(=O)N1CCC2(CC1)OCCO2 | -37.5%
O=C(COC(=O)c1cccc(S(=O)(=O)N2CCOCC2)c1)Nc1ccc(Cl)cn1 | -61.1%
COC(=O)[C@@]1(Cc2ccc(OC)cc2)[C@H]2c3cc(C(=O)N4CCCC4)n(C[C@H](O)CO)c3C[C@H]2CN1C(=O)c1ccccc1 | -1.32%
CCn1c(SCc2ccc(OC)cc2)nnc1-c1ccncc1 | -18.9%
COc1ccccc1CSc1ncc(-c2ccc([N+](=O)[O-])cc2)[nH]1 | -13.8%
O=C(NNC(=O)c1cc(-c2ccco2)nc2ccccc12)c1ccccc1 | -3.05%
CC(OC(=O)c1ccc(S(=O)(=O)NCc2ccco2)cc1)C(=O)Nc1ccc(Cl)cn1 (centres unmarked) | -39.8%
O=C(NCCCNC(=O)c1ccc(-c2cccc(Cl)c2)o1)c1cnccn1 | -31.8%
COCCCn1c(=NC(=O)c2ccccc2)c(C#N)cc2c(=O)n3cccc(C)c3nc21 | -71.5%
COc1ccc(C2=NN(C(=O)CN3CCCC3)C(c3ccc(OC)cc3)C2)cc1 (centres unmarked) | -40.7%
CC1CCCCC12NC(=O)N(CC(=O)NCCc1ccc(F)cc1)C2=O (centres unmarked) | -19.7%
C=CCn1c(=O)c(C=Nc2cccnc2Cl)c(O)n(CCCC)c1=O | -5.65%
COc1ccc(N2C(=O)CSC2c2ccc([N+](=O)[O-])cc2)cc1 (centres unmarked) | -37.3%
O=C(c1ccc2c(c1)OCO2)N1CCC2(CC1)OCCO2 | -10.6%
COc1ccc(C(=O)N2CCN(Cc3cc(OC)ccc3OC)CC2)cc1.O=C(O)C(=O)O | -36%
